{
  "source": "PubChem BioAssay",
  "note": "Activity calls are given as the source filed them.",
  "data": [
    {"molecular_target": "Torsin-1A-interacting protein 2 (Homo sapiens) (UniProt Q8NFQ8)", "sequence (Q8NFQ8 whole entry, looked up)": "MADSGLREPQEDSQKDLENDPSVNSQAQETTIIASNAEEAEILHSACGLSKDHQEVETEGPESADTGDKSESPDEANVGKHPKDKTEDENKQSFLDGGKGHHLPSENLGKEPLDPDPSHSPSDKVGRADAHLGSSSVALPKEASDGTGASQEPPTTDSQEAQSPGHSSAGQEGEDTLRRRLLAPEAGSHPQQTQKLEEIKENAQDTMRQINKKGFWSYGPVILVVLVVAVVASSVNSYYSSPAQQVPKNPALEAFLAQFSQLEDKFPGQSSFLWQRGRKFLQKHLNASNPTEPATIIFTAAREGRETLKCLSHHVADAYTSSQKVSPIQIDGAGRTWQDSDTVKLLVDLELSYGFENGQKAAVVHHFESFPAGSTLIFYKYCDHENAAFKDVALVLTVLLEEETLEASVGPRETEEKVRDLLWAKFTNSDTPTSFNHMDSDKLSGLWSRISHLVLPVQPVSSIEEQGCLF", "assay": "small molecules binding lysate-expressed LULL1 – cell lysate, human LULL1 lysate, 635/667 nm fluorescence, primary screen (AID 1092);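 further: probe is lysate of COS7 cells overexpressing human LULL1; score merges per-feature 667 nm fluorescence with signal-to-noise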", "settings": "small-molecule microarray, hLULL1 lysate binding, 635 nm fluorescence; higher = more signal", "values": [
      {"smiles": "COc1ccc(C(O)C2C=CC3C(=O)N(C)C(=O)C3N2NC(=O)OC(C)(C)C)c2ccccc12", "note": "(stereo not drawn)", "composite z-score": 3.12},
      {"smiles": "OCC1C=C(/C=C/c2ccccc2)CN1Cc1ccccc1Br", "note": "(stereo not drawn)", "composite z-score": 1.44},
      {"smiles": "CN1C(=O)C2C=CC(C(O)c3ccc(F)cc3)N(N(c3ccccc3)c3ccccc3)C2C1=O", "note": "(stereo not drawn)", "composite z-score": 1.86},
      {"smiles": "CC(=CC1CCCCC1)[C@@H](NC(=O)c1cccnc1)c1ccc(-c2ccccc2)cc1", "composite z-score": 1.16},
      {"smiles": "CCN(CC)c1ccc(N2CC=CC34O[C@@H]5C=CCOC(=O)[C@@H]5[C@H]3C(=O)N(CCCCCCO)[C@@H]4C2=O)cc1", "note": "(stereo partly drawn)", "composite z-score": 2.63},
      {"smiles": "C=C(CCCC)/C(=C/C[C@H](OC(=O)c1ccncc1)c1ccc(OCCO)cc1)c1cc(C(=O)OC)ccc1OC", "composite z-score": 1.27},
      {"smiles": "COCCOC(=O)N1C(=O)[C@@]2(c3cc(C#CC4(O)CCCCCC4)ccc31)[C@H](c1ccccc1OCCO)N1[C@H](c3ccccc3)[C@H](c3ccccc3)OC(=O)[C@H]1[C@@H]2C(=O)N1CCc2cc(OC)c(OC)cc2C1", "composite z-score": 2.96}
    ]},
    {"test_system": "not listed separately", "assay": "optical density change of DRC41 E. coli – strain DRC41, OD650, 24 h, E. coli filamentation project, primary screen (AID 1093);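 further: MC1000 strain lacking acrAB efflux and sulA so SOS filamentation is blocked; test concentration not given here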", "settings": "E. coli DRC41 growth, higher = more signal, called active from +8 up or from −8 down", "values": [
      {"smiles": "CC[C@@H]1C=C(C(=O)O)[C@H](c2ccc(C)cc2)N1S(=O)(=O)c1ccc(C)cc1", "z-score": "-0.552 (inactive)"},
      {"smiles": "COCC(=C=CC[C@@H](O)c1ccc(OCCO)cc1)C[C@@H](O)c1ccccn1", "z-score": "-0.136 (inactive)"},
      {"smiles": "C=CCN1Cc2ccccc2[C@@H]2OC(c3ccc(OCCCO)cc3)=N[C@]2(CCS(=O)(=O)c2ccccc2)C1=O", "z-score": "0.953 (inactive)"},
      {"smiles": "COc1cc(OC)c(C(O)C2C=CC3C(=O)NC(=O)C3N2Nc2ccccn2)cc1Br", "note": "(stereo not drawn)", "z-score": "-0.564 (inactive)"},
      {"smiles": "COC(=O)[C@H](Cc1ccccc1)N[C@H](/C=C/C1CC1)[C@@H](O)Cc1ccccc1", "z-score": "1.04 (inactive)"},
      {"smiles": "O=C1C2C=CC(C(O)c3ccc4c(c3)OCO4)N(Nc3ccc([N+](=O)[O-])cc3)C2C(=O)N1c1ccccc1", "note": "(stereo not drawn)", "z-score": "-0.245 (inactive)"},
      {"smiles": "CC(C)CNC(=O)[C@@]1(Cc2ccccc2I)c2ccccc2C(=O)N(Cc2ccccc2C(F)(F)F)[C@H]1c1ccc(CO)cc1", "z-score": "0.164 (inactive)"},
      {"smiles": "COc1cc2c(cc1O)C(c1cccs1)N(Cc1cccc(OC(F)(F)F)c1)CC2", "note": "(stereo not drawn)", "z-score": "-0.878 (inactive)"},
      {"smiles": "C=C(/C(=C/C[C@H](OC(=O)c1ccncc1)c1ccc(OCCO)cc1)c1cc(C(=O)OC)ccc1OC)C(C)C", "z-score": "1.09 (inactive)"},
      {"smiles": "CC1CC/C=C\\[C@H]2OC34C=CCN(Cc5ccccc5)C(=O)[C@H]3N(C(C)CO)C(=O)[C@@H]4C2C(=O)O1", "note": "(stereo partly drawn)", "z-score": "0.524 (inactive)"},
      {"smiles": "CCOC(=O)C[C@H]1[C@H](OC(=O)c2ccc(-c3ccccc3)cc2)[C@@H](NC(=O)c2ccccc2)c2cc(OCCCO)ccc2N1C(=O)Cc1ccc(OC)cc1", "z-score": "0.258 (inactive)"},
      {"smiles": "COc1ccc(NN2C(C(O)c3ccc(N(C)C)cc3)C=CC3C(=O)N(C4CCCCC4)C(=O)C32)cc1", "note": "(stereo not drawn)", "z-score": "-0.386 (inactive)"},
      {"smiles": "NC(=O)[C@@H]1[C@H]2C(=O)O[C@H](c3ccccc3)[C@H](c3ccccc3)N2[C@H](c2ccc(O)cc2)[C@@]12C(=O)Nc1ccc(C#CC3=CCCCC3)cc12", "z-score": "-0.716 (inactive)"},
      {"smiles": "C=CCC(OC(C)=O)[C@@H]1[C@@H](N(Cc2ccc(-c3cccc(C(F)(F)F)c3)o2)C(=O)c2cccc3ccccc23)c2cc(OCCCO)ccc2N1C(=O)Cc1ccc2ccccc2c1", "note": "(stereo partly drawn)", "z-score": "-0.57 (inactive)"},
      {"smiles": "O=C1O[C@@H](c2ccccc2)[C@@H](c2ccccc2)N2[C@@H](c3ccccc3OCCO)[C@]3(C(=O)Nc4ccccc43)[C@@H](C(=O)O)[C@H]12", "z-score": "-0.413 (inactive)"},
      {"smiles": "O=C1OCCC/C=C\\[C@H]2OC34C=CCN(c5ccc6ccccc6c5)C(=O)[C@H]3N(CCCCCO)C(=O)[C@@H]4C12", "note": "(stereo partly drawn)", "z-score": "-0.72 (inactive)"},
      {"smiles": "Cc1ccc(S[C@]2(C(=O)NCC(C)C)CC(=O)N(Cc3cc(C(F)(F)F)cc(C(F)(F)F)c3)[C@@H]2c2ccc(CO)cc2)cc1", "z-score": "-0.869 (inactive)"},
      {"smiles": "COc1ccc([C@H]2C[C@H]3C(I)=C[C@@H]2C(=O)[C@]32CO2)cc1", "z-score": "1.6 (inactive)"},
      {"smiles": "C=CCNC(=O)[C@@H]1[C@H]2C(=O)O[C@H](c3ccccc3)[C@H](c3ccccc3)N2[C@H](c2ccc(OCCO)cc2)[C@@]12C(=O)N(C(=O)OCCOC)c1ccc(C#CCC(C(=O)OC)C(=O)OC)cc12", "z-score": "-0.0236 (inactive)"},
      {"smiles": "COc1ccc([Si](C)(C)[C@H]2[C@H](CCO)O[C@@]3(C(=O)N(Cc4ccccc4)c4ccc(N5CCCCC5=O)cc43)[C@@H]2C)cc1", "z-score": "0.587 (inactive)"},
      {"smiles": "C[N+](C)(C)CCCC[C@@H]1NC(=O)[C@@H]2C[C@H](C(=O)NCCCCCN)[C@H](c3ccc(O)cc3)N2C1=O", "z-score": "1.12 (inactive)"},
      {"smiles": "O=C1C2C=CC(C(O)c3ccc(-c4ccccc4)s3)N(Nc3ccccc3)C2C(=O)N1c1ccccc1", "note": "(stereo not drawn)", "z-score": "-0.579 (inactive)"},
      {"smiles": "COc1ccc(C(=O)Nc2cccc(CN3C(=O)[C@]4(O[C@H](CCn5cc(CCO)nn5)[C@@H]([Si](C)(C)c5ccc(OC)cc5)[C@@H]4C)c4ccccc43)c2)cc1", "z-score": "0.506 (inactive)"},
      {"smiles": "COC(=O)[C@@]1(Cc2ccccc2)[C@H]2c3cc(C(=O)N4CCCC4)n(Cc4ccc(O)c(OC)c4)c3C[C@H]2CN1C(=O)c1ccccc1", "z-score": "-0.667 (inactive)"},
      {"smiles": "O=C(NCCN1CCOCC1)[C@@H]1c2ccccc2C(=O)N(Cc2cc(C(F)(F)F)cc(C(F)(F)F)c2)[C@H]1c1ccc(CO)cc1", "z-score": "0.339 (inactive)"},
      {"smiles": "O=C1C2C=CC(C(O)c3cc(C(F)(F)F)cc(C(F)(F)F)c3)N(Nc3ccccc3)C2C(=O)N1c1ccccc1", "note": "(stereo not drawn)", "z-score": "-0.747 (inactive)"},
      {"smiles": "O=C1OCC=C[C@H]2OC34C=CCN(CCN5CCOCC5)C(=O)[C@H]3N(CCO)C(=O)[C@@H]4[C@@H]12", "note": "(stereo partly drawn)", "z-score": "-0.653 (inactive)"},
      {"smiles": "CCCCCCc1nc(-c2ccc(-c3ccc(Cl)c(Cl)c3)o2)cc2c1[Si](C(C)C)(C(C)C)O[C@H]2c1ccccc1", "z-score": "0.488 (inactive)"},
      {"smiles": "O=C1C2C=CC(C(O)c3c(F)cccc3Cl)N(Nc3ccccc3F)C2C(=O)N1c1ccccc1", "note": "(stereo not drawn)", "z-score": "-0.744 (inactive)"},
      {"smiles": "COc1ccc(C(O)C2C=CC3C(=O)N(C)C(=O)C3N2NC(=O)OC(C)(C)C)c2ccccc12", "note": "(stereo not drawn)", "z-score": "-0.618 (inactive)"},
      {"smiles": "OCC1C=C(/C=C/c2ccccc2)CN1Cc1ccccc1Br", "note": "(stereo not drawn)", "z-score": "1.58 (inactive)"},
      {"smiles": "CN1C(=O)C2C=CC(C(O)c3ccc(F)cc3)N(N(c3ccccc3)c3ccccc3)C2C1=O", "note": "(stereo not drawn)", "z-score": "-1.2 (inactive)"},
      {"smiles": "CC(=CC1CCCCC1)[C@@H](NC(=O)c1cccnc1)c1ccc(-c2ccccc2)cc1", "z-score": "-2.18 (inactive)"},
      {"smiles": "CCN(CC)c1ccc(N2CC=CC34O[C@@H]5C=CCOC(=O)[C@@H]5[C@H]3C(=O)N(CCCCCCO)[C@@H]4C2=O)cc1", "note": "(stereo partly drawn)", "z-score": "2.24 (inactive)"},
      {"smiles": "C=C(CCCC)/C(=C/C[C@H](OC(=O)c1ccncc1)c1ccc(OCCO)cc1)c1cc(C(=O)OC)ccc1OC", "z-score": "0.987 (inactive)"},
      {"smiles": "COCCOC(=O)N1C(=O)[C@@]2(c3cc(C#CC4(O)CCCCCC4)ccc31)[C@H](c1ccccc1OCCO)N1[C@H](c3ccccc3)[C@H](c3ccccc3)OC(=O)[C@H]1[C@@H]2C(=O)N1CCc2cc(OC)c(OC)cc2C1", "z-score": "0.339 (inactive)"}
    ]}
  ]
}
